# From ChEMBL document CHEMBL1961873, “Compounds: GSK PKIS; Assays: Nanosyn kinase panel” (2012)
# How the values were obtained:
# [1] = target: Protein kinase C gamma type (Homo sapiens) (UniProt P05129); conditions: at 1 µM;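 also: each value is an averaged percent inhibition of the enzyme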
# [2] = target: T1, Protein kinase C iota type (Homo sapiens) (UniProt P41743); conditions: at 0.1 µM
# T1 sequence (whole entry): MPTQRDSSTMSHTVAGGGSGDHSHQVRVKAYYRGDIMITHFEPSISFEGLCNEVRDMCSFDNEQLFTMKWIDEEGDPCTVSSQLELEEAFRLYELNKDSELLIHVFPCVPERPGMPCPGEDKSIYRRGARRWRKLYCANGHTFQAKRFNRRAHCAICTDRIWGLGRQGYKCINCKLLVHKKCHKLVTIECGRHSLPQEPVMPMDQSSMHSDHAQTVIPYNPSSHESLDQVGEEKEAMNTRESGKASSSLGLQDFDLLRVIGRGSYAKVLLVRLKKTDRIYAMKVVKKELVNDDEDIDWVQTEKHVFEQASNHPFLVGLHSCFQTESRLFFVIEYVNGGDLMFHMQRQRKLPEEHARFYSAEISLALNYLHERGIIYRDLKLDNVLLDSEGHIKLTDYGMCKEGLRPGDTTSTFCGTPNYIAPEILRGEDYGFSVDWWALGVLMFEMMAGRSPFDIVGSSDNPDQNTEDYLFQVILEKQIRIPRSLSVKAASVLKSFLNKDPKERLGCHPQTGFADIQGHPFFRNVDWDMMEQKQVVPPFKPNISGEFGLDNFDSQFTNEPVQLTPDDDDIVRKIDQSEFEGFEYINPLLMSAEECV
# [3] = target: T1, Protein kinase C iota type (Homo sapiens); conditions: at 1 µM
# [4] = target: Protein kinase C theta type (Homo sapiens) (UniProt Q04759); conditions: at 0.1 µM
# [5] = target: Protein kinase C theta type (Homo sapiens) (UniProt Q04759); conditions: at 1 µM
# [6] = target: Protein kinase C beta type (Homo sapiens) (UniProt P05771); conditions: at 0.1 µM
# [7] = target: Protein kinase C beta type (Homo sapiens) (UniProt P05771); conditions: at 1 µM
# [8] = target: T2, Serine/threonine-protein kinase D1 (Homo sapiens) (UniProt Q15139); conditions: at 0.1 µM
# T2 sequence (whole entry): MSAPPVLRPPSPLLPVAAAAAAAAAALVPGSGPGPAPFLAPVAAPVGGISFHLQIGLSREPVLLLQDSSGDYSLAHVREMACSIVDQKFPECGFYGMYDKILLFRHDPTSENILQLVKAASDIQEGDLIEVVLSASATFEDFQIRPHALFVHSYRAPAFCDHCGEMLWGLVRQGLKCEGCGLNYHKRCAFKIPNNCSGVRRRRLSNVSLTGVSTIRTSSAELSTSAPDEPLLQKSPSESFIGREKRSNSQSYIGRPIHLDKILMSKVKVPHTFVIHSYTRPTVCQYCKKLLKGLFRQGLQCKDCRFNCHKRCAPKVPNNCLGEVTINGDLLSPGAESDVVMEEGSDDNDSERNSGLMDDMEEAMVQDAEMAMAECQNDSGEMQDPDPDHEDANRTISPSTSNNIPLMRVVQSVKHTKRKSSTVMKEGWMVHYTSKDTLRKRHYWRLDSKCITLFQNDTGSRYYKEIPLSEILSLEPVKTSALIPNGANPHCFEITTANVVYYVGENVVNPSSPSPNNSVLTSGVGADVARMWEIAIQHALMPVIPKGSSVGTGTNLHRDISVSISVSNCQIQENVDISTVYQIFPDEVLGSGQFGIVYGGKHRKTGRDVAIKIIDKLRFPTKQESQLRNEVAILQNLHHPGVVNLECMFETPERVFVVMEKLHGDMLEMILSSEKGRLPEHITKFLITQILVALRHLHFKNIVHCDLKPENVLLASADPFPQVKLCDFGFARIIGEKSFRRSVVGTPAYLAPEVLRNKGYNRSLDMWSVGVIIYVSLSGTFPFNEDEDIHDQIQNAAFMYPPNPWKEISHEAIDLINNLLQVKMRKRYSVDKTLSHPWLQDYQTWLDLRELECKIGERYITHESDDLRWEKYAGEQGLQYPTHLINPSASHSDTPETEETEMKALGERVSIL
# [9] = target: T2, Serine/threonine-protein kinase D1 (Homo sapiens); conditions: at 1 µM
# [10] = target: T3, Serine/threonine-protein kinase D2 (Homo sapiens) (UniProt Q9BZL6); conditions: at 0.1 µM
# T3 sequence (whole entry): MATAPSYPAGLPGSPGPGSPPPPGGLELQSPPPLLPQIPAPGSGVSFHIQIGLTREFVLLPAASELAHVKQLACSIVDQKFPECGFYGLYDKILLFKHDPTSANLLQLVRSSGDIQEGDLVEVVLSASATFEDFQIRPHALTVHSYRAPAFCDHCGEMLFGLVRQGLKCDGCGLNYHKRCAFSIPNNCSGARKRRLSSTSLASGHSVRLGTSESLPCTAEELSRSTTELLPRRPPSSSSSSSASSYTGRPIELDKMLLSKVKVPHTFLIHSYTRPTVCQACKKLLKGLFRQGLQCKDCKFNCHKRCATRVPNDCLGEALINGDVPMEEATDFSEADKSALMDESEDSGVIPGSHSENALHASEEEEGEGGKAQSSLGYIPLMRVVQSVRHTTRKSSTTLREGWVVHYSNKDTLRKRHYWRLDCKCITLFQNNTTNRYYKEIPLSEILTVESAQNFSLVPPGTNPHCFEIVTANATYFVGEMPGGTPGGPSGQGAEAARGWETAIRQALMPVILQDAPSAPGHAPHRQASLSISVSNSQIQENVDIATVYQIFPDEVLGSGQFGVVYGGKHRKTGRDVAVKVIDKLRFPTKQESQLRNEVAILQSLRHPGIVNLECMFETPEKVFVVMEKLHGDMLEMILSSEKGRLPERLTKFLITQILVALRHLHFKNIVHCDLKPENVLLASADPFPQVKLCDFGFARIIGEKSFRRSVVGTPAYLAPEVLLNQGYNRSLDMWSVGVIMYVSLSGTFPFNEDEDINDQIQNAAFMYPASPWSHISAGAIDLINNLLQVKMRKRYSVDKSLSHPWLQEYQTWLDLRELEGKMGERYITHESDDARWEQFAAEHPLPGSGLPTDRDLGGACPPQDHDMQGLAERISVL
# [11] = target: T3, Serine/threonine-protein kinase D2 (Homo sapiens); conditions: at 1 µM
# [12] = target: T4, Serine/threonine-protein kinase D3 (Homo sapiens) (UniProt O94806); conditions: at 0.1 µM
# T4 sequence (whole entry): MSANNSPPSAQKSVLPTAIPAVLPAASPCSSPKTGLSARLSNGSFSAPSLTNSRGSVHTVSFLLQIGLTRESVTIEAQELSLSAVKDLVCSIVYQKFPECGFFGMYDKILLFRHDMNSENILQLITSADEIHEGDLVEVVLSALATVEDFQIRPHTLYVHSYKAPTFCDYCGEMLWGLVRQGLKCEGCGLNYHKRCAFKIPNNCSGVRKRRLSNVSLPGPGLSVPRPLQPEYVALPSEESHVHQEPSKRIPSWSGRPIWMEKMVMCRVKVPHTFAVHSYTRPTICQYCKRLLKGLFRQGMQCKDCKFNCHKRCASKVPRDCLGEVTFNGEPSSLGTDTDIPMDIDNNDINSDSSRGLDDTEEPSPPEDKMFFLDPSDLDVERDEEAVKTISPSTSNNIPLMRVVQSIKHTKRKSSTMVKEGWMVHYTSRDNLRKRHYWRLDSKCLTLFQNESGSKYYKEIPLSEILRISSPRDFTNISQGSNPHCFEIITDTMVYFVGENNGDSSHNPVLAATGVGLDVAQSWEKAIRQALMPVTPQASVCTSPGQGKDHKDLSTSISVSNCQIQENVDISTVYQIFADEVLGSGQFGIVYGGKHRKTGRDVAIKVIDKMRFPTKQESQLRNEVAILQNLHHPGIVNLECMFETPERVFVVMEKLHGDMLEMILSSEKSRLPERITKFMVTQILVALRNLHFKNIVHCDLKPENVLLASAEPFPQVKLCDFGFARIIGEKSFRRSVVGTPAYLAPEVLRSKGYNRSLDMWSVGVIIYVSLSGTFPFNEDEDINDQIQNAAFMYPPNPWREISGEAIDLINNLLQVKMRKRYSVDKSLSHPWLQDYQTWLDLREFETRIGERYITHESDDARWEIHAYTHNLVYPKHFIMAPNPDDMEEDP
# [13] = target: T4, Serine/threonine-protein kinase D3 (Homo sapiens); conditions: at 1 µM
# [14] = target: T5, cGMP-dependent protein kinase 1 (Homo sapiens) (UniProt Q13976); conditions: at 0.1 µM
# T5 sequence (whole entry): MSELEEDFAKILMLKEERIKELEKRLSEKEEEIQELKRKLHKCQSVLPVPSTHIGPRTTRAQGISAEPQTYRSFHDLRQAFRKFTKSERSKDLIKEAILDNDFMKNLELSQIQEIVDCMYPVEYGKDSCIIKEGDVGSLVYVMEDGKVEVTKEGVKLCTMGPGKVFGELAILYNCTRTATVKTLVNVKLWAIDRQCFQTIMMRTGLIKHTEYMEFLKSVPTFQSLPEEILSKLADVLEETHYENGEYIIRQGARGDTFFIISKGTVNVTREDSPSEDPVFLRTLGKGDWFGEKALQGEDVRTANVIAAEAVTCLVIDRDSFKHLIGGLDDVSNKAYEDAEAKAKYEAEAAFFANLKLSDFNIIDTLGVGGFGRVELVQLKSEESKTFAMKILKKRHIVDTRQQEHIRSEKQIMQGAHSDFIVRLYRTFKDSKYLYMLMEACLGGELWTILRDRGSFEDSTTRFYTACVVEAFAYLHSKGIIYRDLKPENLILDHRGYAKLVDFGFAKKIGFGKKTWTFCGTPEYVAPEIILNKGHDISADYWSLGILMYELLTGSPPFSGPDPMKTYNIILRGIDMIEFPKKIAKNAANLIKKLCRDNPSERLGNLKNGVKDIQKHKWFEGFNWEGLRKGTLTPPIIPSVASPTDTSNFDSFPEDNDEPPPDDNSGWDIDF
# [15] = target: T5, cGMP-dependent protein kinase 1 (Homo sapiens); conditions: at 1 µM
# [16] = target: T6, cGMP-dependent protein kinase 2 (Homo sapiens) (UniProt Q13237); conditions: at 0.1 µM
# T6 sequence (whole entry): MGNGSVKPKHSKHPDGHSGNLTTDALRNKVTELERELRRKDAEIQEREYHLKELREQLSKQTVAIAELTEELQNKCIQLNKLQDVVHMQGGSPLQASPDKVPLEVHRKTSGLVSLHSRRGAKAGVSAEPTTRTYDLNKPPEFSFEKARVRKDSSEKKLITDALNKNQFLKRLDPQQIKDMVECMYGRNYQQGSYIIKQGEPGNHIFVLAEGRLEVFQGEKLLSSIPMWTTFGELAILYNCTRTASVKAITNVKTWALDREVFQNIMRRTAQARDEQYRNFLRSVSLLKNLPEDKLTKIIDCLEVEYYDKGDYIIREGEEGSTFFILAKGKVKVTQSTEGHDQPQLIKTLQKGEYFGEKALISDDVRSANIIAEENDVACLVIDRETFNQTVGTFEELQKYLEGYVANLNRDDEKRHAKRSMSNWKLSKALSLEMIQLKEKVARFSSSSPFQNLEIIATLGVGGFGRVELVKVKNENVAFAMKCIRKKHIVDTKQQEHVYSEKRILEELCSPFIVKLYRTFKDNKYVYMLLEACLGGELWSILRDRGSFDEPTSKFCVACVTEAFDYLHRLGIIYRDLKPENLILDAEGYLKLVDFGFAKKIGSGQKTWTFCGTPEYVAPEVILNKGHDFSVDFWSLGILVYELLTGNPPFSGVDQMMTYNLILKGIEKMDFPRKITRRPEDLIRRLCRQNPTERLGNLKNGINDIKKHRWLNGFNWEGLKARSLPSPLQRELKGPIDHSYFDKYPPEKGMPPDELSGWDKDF
# [17] = target: T6, cGMP-dependent protein kinase 2 (Homo sapiens); conditions: at 1 µM
# [18] = target: T7, cAMP-dependent protein kinase catalytic subunit PRKX (Homo sapiens) (UniProt P51817); conditions: at 0.1 µM
# T7 sequence (whole entry): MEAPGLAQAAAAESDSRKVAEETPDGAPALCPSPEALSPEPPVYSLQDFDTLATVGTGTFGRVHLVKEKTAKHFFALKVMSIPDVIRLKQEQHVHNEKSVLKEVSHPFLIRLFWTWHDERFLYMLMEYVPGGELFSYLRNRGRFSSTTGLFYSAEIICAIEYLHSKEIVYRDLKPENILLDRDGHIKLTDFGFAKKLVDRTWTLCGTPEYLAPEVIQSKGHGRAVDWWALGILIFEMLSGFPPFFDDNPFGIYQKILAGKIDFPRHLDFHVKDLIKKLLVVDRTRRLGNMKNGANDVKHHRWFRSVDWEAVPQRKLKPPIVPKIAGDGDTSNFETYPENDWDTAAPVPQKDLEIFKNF
# [19] = target: T7, cAMP-dependent protein kinase catalytic subunit PRKX (Homo sapiens); conditions: at 1 µM
# [20] = target: Rho-associated protein kinase 1 (Homo sapiens) (UniProt Q13464); conditions: at 0.1 µM;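 also: values are mean percent inhibition of ROCK1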
# Rho-associated protein kinase 1 (Homo sapiens), sequence (Q13464 2-1354 limits assumed): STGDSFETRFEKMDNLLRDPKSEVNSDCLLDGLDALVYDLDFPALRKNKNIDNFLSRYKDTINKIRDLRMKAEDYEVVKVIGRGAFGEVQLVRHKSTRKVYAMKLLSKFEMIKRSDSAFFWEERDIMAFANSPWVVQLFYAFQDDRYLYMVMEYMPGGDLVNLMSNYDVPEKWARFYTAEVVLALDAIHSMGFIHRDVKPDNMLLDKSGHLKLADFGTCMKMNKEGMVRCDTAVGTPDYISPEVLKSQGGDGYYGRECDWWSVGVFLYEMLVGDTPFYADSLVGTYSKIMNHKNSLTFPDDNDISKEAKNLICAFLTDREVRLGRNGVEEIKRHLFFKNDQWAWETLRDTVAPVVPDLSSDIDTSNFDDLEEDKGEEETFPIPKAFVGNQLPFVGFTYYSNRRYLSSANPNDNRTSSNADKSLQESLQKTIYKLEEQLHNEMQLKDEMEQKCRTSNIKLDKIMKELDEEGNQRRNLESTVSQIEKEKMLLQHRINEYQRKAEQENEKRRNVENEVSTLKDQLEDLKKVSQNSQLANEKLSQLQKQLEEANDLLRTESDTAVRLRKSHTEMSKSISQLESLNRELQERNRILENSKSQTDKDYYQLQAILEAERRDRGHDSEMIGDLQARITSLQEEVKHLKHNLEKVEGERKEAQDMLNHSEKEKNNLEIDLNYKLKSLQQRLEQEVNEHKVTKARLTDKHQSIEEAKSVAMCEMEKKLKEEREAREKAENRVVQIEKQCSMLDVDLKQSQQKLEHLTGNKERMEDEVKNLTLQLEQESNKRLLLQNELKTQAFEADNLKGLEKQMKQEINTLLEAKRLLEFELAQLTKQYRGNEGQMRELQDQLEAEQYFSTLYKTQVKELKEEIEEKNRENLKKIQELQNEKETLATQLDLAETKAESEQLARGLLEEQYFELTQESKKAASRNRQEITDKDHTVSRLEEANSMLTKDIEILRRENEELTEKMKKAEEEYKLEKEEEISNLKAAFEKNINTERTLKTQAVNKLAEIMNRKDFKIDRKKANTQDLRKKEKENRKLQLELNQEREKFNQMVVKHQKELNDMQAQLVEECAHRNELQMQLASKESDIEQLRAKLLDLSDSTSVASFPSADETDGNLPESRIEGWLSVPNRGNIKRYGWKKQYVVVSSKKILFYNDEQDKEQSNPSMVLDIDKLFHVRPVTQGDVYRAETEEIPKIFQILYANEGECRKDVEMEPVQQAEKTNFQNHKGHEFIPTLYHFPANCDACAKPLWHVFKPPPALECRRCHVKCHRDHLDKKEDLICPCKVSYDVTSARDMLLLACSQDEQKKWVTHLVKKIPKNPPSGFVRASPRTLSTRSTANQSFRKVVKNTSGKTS
# Protein kinase C beta type (Homo sapiens), sequence (P05771 2-671 limits assumed): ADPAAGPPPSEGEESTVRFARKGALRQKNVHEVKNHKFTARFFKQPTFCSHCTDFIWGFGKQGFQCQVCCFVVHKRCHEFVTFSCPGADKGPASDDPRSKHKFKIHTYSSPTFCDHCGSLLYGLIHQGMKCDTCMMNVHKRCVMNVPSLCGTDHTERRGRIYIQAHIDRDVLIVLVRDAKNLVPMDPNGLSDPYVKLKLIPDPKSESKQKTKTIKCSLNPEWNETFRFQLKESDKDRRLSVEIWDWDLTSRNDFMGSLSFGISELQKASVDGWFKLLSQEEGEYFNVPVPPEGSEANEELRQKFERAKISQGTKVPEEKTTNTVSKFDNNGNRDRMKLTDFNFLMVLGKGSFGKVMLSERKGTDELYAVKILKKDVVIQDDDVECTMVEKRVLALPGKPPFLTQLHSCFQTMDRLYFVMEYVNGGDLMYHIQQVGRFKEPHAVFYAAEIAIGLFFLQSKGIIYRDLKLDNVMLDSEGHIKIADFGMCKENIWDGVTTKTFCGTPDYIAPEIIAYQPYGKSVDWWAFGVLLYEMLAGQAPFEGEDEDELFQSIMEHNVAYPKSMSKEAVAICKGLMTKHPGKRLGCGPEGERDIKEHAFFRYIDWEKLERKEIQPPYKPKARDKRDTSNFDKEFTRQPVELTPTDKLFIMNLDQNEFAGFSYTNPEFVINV
# Protein kinase C theta type (Homo sapiens), sequence (Q04759 whole entry, looked up): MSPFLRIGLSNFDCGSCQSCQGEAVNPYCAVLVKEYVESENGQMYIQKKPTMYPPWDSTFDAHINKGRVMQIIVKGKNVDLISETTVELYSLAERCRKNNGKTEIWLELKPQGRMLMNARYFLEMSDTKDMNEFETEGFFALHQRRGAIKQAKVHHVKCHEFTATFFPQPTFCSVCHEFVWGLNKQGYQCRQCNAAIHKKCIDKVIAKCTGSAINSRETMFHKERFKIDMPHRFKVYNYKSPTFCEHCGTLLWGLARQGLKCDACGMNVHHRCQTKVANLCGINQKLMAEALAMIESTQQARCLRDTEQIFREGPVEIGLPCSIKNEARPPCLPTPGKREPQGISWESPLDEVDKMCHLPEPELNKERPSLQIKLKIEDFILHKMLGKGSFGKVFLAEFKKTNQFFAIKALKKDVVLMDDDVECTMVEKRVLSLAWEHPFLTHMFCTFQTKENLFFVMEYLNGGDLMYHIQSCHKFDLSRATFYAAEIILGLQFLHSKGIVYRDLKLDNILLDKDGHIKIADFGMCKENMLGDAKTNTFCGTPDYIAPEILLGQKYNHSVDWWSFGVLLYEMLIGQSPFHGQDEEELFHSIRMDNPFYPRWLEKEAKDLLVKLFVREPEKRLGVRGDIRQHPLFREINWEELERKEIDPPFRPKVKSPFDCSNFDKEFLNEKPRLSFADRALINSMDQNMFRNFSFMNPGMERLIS
Structure (SMILES),inhibition [1],inhibition [2],inhibition [3],inhibition [4],inhibition [5],inhibition [6],inhibition [7],inhibition [8],inhibition [9],inhibition [10],inhibition [11],inhibition [12],inhibition [13],inhibition [14],inhibition [15],inhibition [16],inhibition [17],inhibition [18],inhibition [19],inhibition [20]
COC(=O)c1cncc(/C=C/c2c(C)cc(O)cc2C)c1,3.93%,2.79%,0.49%,2.55%,3.44%,-1.36%,2.82%,3.37%,5%,3.87%,4%,4.31%,3.64%,3.3%,2.75%,1.54%,2.4%,1.78%,3.76%,0.77%
COc1cc(/C=N/Nc2ncnc3c2cnn3C(C)C)ccc1O,5.96%,1.94%,1.52%,1.33%,4.03%,1.47%,4.67%,1.79%,1.16%,1.45%,1.41%,1.37%,1.6%,3.26%,3.14%,0.71%,2.16%,0.57%,0.81%,0.31%
Cc1cc(-c2ccccn2)cc(C)c1/C=C/c1cncc(-c2nn[nH]n2)c1,2.83%,0.86%,1.38%,1.86%,3.08%,1.2%,2.79%,6.68%,11%,6.87%,12.2%,6.27%,12.1%,3.51%,5.76%,2.46%,5.89%,2%,2.53%,2.04%
c1ccc(Cc2nc3ccc(Nc4ncnc5ccccc45)cc3[nH]2)cc1,2.9%,0.63%,0.68%,1.76%,2.47%,0.1%,0.12%,2.88%,6.43%,2.49%,4.57%,3.17%,5.52%,1.14%,4.46%,1.61%,6.41%,0.98%,1.89%,0.25%
